Several values for one entry are separate records, joined by “and”; a condition that tells them apart may be missing. Equal values may be shown once. Records with an inconclusive call do not appear. Where a structure was tested more than once in an assay, its records may differ in their call. Activity calls are given as the source filed them. Unless noted, calls follow the shape of the dose curve; as a rule, active = well fitted curve in the direction sought with a large enough effect in the repeat runs; inconclusive = weak or mixed curves; inactive = no such curve, though single readings can be large; an effect the other way counts as inactive or inconclusive.
What was measured:
[1] = qHTS assay to identify small molecule agonists of the constitutive androstane receptor (CAR) signaling pathway - cell viability counter screen (AID 1224836); also: nearly all actives have a fitted effect of over 45% in size; also: potency is read from the fitted curve at half-maximal effect
In short: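 Double-stable HepG2 hepatoma cells (hCAR plus CYP2B6-2.2kb) are treated for 23 h at 37 C with test compounds in 15-point concentration series. PK11195 at 0.75 uM final is co-added. Cell viability is quantified by CellTiter-Fluor.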

[2] = qHTS assay to identify small molecule antagonists of the constitutive androstane receptor (CAR) signaling pathway - cell viability counter screen (AID 1224837); also: nearly all actives have a fitted effect of over 45% in size; also: potency is read from the fitted curve at half-maximal effect
In short: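 CITCO at 50 nM final was added alongside compounds (15 concentrations) to double-stable hCAR/CYP2B6-2.2kb HepG2 cells. Following 23 hr at 37 C, cell viability was quantified by CellTiter-Fluor fluorescence intensity.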

[3] = target: Nuclear receptor subfamily 1 group I member 3 (Homo sapiens) (UniProt Q14994); assay: qHTS assay to identify small molecule antagonists of the constitutive androstane receptor (CAR) signaling pathway (AID 1224838); also: nearly all actives have a fitted effect of over 40% in size; also: potency is read from the fitted curve at half-maximal effect
Chain of Nuclear receptor subfamily 1 group I member 3 (Homo sapiens) (Q14994 whole entry, looked up): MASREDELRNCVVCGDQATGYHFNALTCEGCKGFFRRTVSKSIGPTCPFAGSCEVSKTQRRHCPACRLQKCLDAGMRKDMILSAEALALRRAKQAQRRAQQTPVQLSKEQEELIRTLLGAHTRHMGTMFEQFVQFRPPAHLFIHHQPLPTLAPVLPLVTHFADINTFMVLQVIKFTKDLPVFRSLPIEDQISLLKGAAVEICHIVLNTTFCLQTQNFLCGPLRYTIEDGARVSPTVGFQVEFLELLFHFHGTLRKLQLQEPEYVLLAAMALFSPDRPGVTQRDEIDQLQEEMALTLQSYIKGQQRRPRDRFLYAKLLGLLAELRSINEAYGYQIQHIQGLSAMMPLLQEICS
In short: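 Inhibition of CITCO-driven (50 nM final) CYP2B6 reporter expression is measured in HepG2 cells stably carrying hCAR. Fifteen compound concentrations are applied for 24 h at 37 C, followed by luciferase luminescence.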

[4] = target: Nuclear receptor subfamily 1 group I member 3 (Homo sapiens) (UniProt Q14994); assay: qHTS assay to identify small molecule agonists of the constitutive androstane receptor (CAR) signaling pathway (AID 1224839); also: nearly all actives have a fitted effect of over 15% in size; also: potency is read from the fitted curve at half-maximal effect
In short: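 Readout: firefly luciferase luminescence via ONE-Glo. System: HepG2 double-stable for hCAR and CYP2B6-2.2kb. Conditions: 15-point compound titration, PK11195 at 0.75 uM final, 24 h incubation.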

[5] = qHTS assay to identify small molecule antagonists of the estrogen related receptor signaling pathway with the pleiotropic PPARgamma coactivator (PGC) from Tox21 10K library - cell viability counter screen (AID 1224840; active = well fitted cell-killing curve with a large enough effect in the repeat runs, not every such curve was filed as active; also: nearly all actives have a fitted effect of over 40% in size; also: potency is read from the fitted curve at half-maximal effect)
In short: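 Readout: fluorescence intensity from CellTiter-Fluor after 30 min at 37 C/5% CO2. Preceded by 17.5 h treatment of PGC/ERR cells with DMSO-dissolved compounds, added 6 h post-seeding.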

[6] = qHTS assay to identify small molecule agonists of the estrogen related receptor signaling pathway with the pleiotropic PPARgamma coactivator (PGC) from Tox21 10K library (AID 1224842); also: nearly all actives have a fitted effect of over 15% in size
In short: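 PGC/ERR reporter cell line, 2,000 cells per well, incubated 6 h at 37 C before 23 nL compound in DMSO was added. After 18 h at 37 C, One-Glo luminescence read following 30 min at room temperature.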

[7] = target: Thyrotropin receptor (Homo sapiens) (UniProt P16473); assay: qHTS assay to identify small molecule agonists of the thyroid stimulating hormone receptor (TSHR) signaling pathway (AID 1224843; calls by dose curve; also: nearly all actives have a fitted effect of over 45% in size; also: potency is read from the fitted curve at half-maximal effect)
Chain of Thyrotropin receptor (Homo sapiens) (P16473 whole entry, looked up): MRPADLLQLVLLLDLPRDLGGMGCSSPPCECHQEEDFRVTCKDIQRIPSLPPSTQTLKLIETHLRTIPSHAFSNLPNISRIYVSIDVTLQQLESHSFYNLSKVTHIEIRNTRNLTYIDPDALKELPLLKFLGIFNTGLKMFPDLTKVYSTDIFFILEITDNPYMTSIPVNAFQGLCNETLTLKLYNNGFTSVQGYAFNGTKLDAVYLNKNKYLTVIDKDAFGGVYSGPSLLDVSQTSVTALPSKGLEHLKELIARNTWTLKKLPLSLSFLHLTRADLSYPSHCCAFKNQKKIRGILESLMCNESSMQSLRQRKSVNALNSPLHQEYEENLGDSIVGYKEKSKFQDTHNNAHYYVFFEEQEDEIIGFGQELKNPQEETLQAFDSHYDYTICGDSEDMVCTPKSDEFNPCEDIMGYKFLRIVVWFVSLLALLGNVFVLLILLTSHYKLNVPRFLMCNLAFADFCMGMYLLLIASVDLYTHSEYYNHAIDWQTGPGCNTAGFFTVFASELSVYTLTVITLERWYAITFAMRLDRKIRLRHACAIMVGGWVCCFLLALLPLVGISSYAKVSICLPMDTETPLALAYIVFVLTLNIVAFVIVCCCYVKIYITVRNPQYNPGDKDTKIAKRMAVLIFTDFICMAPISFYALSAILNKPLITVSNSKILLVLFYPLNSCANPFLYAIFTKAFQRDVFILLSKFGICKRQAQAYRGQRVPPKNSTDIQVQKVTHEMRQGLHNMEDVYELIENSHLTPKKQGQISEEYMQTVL
In short: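 Agonist-mode screen: TSHR HEK293 cells received test chemicals for half an hour at room temperature, then HTRF cAMP detection reagents for one hour prior to fluorescence measurement. Each chemical ran as a 15-concentration series, triplicated.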

[8] = qHTS assay to identify small molecule agonists of the hypoxia (HIF-1) signaling pathway - cell viability counter screen (AID 1224844; calls by dose curve; also: nearly all actives have a fitted effect of over 50% in size; also: potency is read from the fitted curve at half-maximal effect)
In short: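 In this counter screen, HRE-bla ME-180 cell viability after 17 hrs of compound exposure at 37C was read by CellTiter-Glo luminescence, multiplexed with the beta-lactamase reporter measurement.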

[9] = target: Luciferin 4-monooxygenase (Photinus pyralis) (UniProt P08659); assay: qHTS assay to identify small molecule inhibitors of firefly luciferase (AID 1224835); also: potency is read from the fitted curve at half-maximal effect; nearly all actives have a fitted effect of over 25% in size
Chain of Luciferin 4-monooxygenase (Photinus pyralis) (P08659 whole entry, looked up): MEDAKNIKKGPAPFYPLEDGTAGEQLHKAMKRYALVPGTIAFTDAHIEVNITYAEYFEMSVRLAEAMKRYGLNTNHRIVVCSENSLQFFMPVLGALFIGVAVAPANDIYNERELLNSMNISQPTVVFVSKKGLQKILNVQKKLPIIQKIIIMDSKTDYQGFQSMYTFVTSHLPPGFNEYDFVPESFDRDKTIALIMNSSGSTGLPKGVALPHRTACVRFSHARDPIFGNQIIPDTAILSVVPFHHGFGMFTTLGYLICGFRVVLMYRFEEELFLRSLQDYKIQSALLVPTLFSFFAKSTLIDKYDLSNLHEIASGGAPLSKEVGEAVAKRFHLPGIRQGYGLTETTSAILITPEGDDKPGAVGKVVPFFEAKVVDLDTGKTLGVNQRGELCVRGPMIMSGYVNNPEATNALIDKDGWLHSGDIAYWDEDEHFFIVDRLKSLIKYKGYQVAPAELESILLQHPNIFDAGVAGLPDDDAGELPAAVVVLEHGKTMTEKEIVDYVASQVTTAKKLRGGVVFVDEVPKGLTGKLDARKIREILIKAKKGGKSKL
In short: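 Biochemical qHTS: compounds run as interplate titrations against purified firefly enzyme, with D-luciferin and ATP each at its KM concentration. Light output recorded by CCD imaging.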

[10] = qHTS assay to identify small molecule antagonists of the estrogen related receptor signaling pathway with the pleiotropic PPARgamma coactivator (PGC) from Tox21 10K library (AID 1224841; call rule not given here; also: actives are mostly falling curves and most rising ones were filed inactive; nearly all actives have a fitted effect of over 50% in size; also: potency is read from the fitted curve at half-maximal effect)
In short: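 One-Glo luminescence, measured after half an hour at room temperature, quantified reporter output of PGC/ERR cells. These had been plated at 2,000 per well, incubated 6 h, dosed with compounds in DMSO, then kept 18 h at 37 C.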

Measured: Potency

CO[Si](CCCNCCNCCN)(OC)OC
not listed: [9] | [10]
inactive: all other assays above

COc1cc(C=C2CCC/C(=C\c3ccc(O)c(OC)c3)C2=O)ccc1O
inactive: [6] | [7]
active: [9] 30.9 µM | [10] 11.9 µM | [8] 15.1 µM

Cc1ccc(N)cc1O
inactive: [1] | [2] | [3] | [5] | [8]
active: [4] 27.3 µM

CCCCCCCCCC(=O)N(C)C
active: [4] 55.3 µM
not listed: [5] | [9]
inactive: all other assays above

CCCCCCCC/C=C\CCCCCCCC(=O)NCc1ccc(O)c(OC)c1
not listed: [7] | [9] | [10]
inactive: all other assays above

O=Nc1ccc(NO)cc1
not listed: [7] | [9]
inactive: all other assays above

NCCCC(O)(P(=O)(O)O)P(=O)(O)O
not listed: [6] | [9] | [10]
inactive: all other assays above

Cn1cnc2ncnc(N)c21
not listed: [6] | [9] | [10]
inactive: all other assays above

CC(=O)Oc1ccc(C2(c3ccc(OC(C)=O)cc3)Oc3ccccc3NC2=O)cc1
active: [3] 16.8 µM
not listed: [6] | [9] | [10]
inactive: all other assays above

O=C1NCN(c2ccccc2)C12CCN(CCCC(c1ccc(F)cc1)c1ccc(F)cc1)CC2
inactive: [4] | [6] | [7]
active: [1] 16.8 µM | [2] 13.3 µM | [3] 13.3 µM | [8] 10.7 µM

CC(C)=CCCC(C)O (centres undefined)
not listed: [4] | [9]
inactive: all other assays above

C[C@H]1O[C@@H](O[C@H]2[C@@H](O)C[C@H](O[C@H]3[C@@H](O)C[C@H](O[C@H]4CC[C@@]5(C)[C@H](CC[C@@H]6[C@@H]5C[C@@H](O)[C@]5(C)[C@@H](C7=CC(=O)OC7)CC[C@]65O)C4)O[C@@H]3C)O[C@@H]2C)C[C@H](O)[C@@H]1O
active: [10] 154 nM and 107 nM | [8] 123 nM and 153 nM
inactive: [6]

Cc1oc(-c2ccccc2)nc1CCOc1ccc(C[C@H](Nc2ccccc2C(=O)c2ccccc2)C(=O)O)cc1
inactive: [6] | [7]

CCC1(c2cnc[nH]2)Cc2ccccc2C1
inactive: [1] | [2] | [3] | [5] | [8]

C=C(c1ccc(C(=O)O)cc1)c1cc2c(cc1C)C(C)(C)CCC2(C)C
inactive: [1] | [2] | [6]
61.1 µM (active) and inactive: [5]
active: [10] 21.7 µM | [8] 15.5 µM and 16.9 µM
38.6 µM (active) and inactive: [4]

CCCCOc1ccc(C(=O)CCN2CCCCC2)cc1
inactive: [3] | [4] | [5] | [7] | [8]

CC(C(O)c1ccccc1)N(C)CCOC(c1ccccc1)c1ccccc1 (centres undefined)
inactive: [6] | [7] | [8]

CN1[C@@H]2CC[C@H]1CC(OC(=O)C(CO)c1ccccc1)C2 (some centres undefined)
inactive: [1] | [2] | [3] | [8]

CCN(CC)CCOC(=O)C1(C2CCCCC2)CCCCC1
inactive: [1] | [2] | [3] | [5] | [8]

CO[C@H]1C=CO[C@@]2(C)Oc3c(C)c(O)c4c(O)c(cc(O)c4c3C2=O)NC(=O)/C(C)=C\C=C/[C@H](C)[C@H](O)[C@@H](C)[C@@H](O)[C@@H](C)[C@H](OC(C)=O)[C@@H]1C
inactive: [3] | [10] | [6]
active: [1] 61.6 µM | [2] 48.9 µM | [8] 22 µM

O=C(c1ccccc1)c1cc(Cl)ccc1O
not listed: [4] | [7] | [9]
inactive: all other assays above

O=C(NO)c1ccccc1
inactive: [1] | [2] | [5] | [6]
active: [10] 18.4 µM

c1cc2c3c(c1)ccc1cccc(c13)C2
not listed: [4] | [8] | [9]
inactive: all other assays above

CC(C)N=C(N)/N=C(\N)Nc1ccc(Cl)cc1
inactive: [1] | [2] | [5] | [10] | [6] | [8]

CCC(C)c1cc([N+](=O)[O-])cc([N+](=O)[O-])c1OC(=O)OC(C)C (centres undefined)
active: [2] 61.1 µM | [5] 43.3 µM | [10] 21.7 µM
inactive: [6] | [7]

O=C(O)CCCCCCC(=O)O
inactive: [1] | [2] | [5] | [7] | [8]

CCN(CC)c1cccc(C)c1
inactive: [1] | [2] | [5] | [10] | [6] | [8]

O=C1OC(=O)c2ccc3c4c(ccc1c24)C(=O)OC3=O
inactive: [1] | [2] | [3] | [7] | [8]

COC(=O)C1=C(C)NC(C)=C(C(=O)OCCCN2CCC(c3ccccc3)(c3ccccc3)CC2)C1c1cccc([N+](=O)[O-])c1 (centres undefined)
active: [2] 23.7 µM | [5] 26.6 µM | [10] 10.6 µM | [8] 21.3 µM
inactive: [6]

CC(C)(C)c1n[nH]c(=O)n(N)c1=O
not listed: [3] | [4] | [9]
inactive: all other assays above

CC1(C)C(=O)N(CO)C(=O)N1CO
inactive: [1] | [2] | [5] | [7] | [8]

Cc1cn[nH]c1
inactive: [1] | [2] | [5] | [7] | [8]

CN(C)CCCN1c2ccccc2CCc2ccccc21
inactive: [2]
active: [1] 30.6 µM | [8] 38.9 µM

CC(C)(C)CC(C)(C)c1ccccc1O
active: [7] 13.8 µM
not listed: [3] | [8] | [9]
inactive: all other assays above

C=CCCCCCCC=C
inactive: [1] | [2] | [5]

CNCC[C@H](Oc1cccc2ccccc12)c1cccs1
active: [1] 21.1 µM | [2] 26.6 µM | [3] 29.8 µM | [10] 33.5 µM
inactive: [6] | [7]

Cc1cccc(N(C)C)c1
not listed: [4] | [9]
inactive: all other assays above

Nc1cc(Cl)c([N+](=O)[O-])cc1O
inactive: [3] | [10] | [6] | [7]

COc1ccccc1OCCNCC(O)COc1cccc2[nH]c3ccccc3c12 (centres undefined)
active: [10] 13.3 µM
inactive: [3] | [4] | [6]

O=C1c2c(O)ccc(O)c2C(=O)c2c(NCCNCCO)ccc(NCCNCCO)c21
active: [1] 3.76 µM | [2] 4.22 µM
inactive: [10]

CN1[C@@H]2CC[C@@H]1CC(OC(=O)C(CO)c1ccccc1)C2 (some centres undefined)
inactive: [1] | [2] | [3] | [8]

CC(C)OC(=O)c1cc(C(=O)OC(C)C)cc([N+](=O)[O-])c1
active: [7] 22.2 µM
not listed: [4] | [6] | [9]
inactive: all other assays above

CCc1ccc(O)c(C(C)(C)C)c1
inactive: [1] | [2] | [5] | [7] | [8]

Clc1ccccc1CN1CCc2sccc2C1
inactive: [1] | [2] | [5] | [8]

CC(=O)C=O
inactive: [1] | [2] | [3] | [5] | [8]

CCCCCCCCCCCCCc1ccccc1
inactive: [1] | [2] | [5] | [7] | [8]

From PubChem BioAssay (Tox21)
